Experimental data published in the supplement of paper PMC12350171.
Where a name gives a salt, the structure may show the parent alone.

How the values were obtained:
Details in all cases: 20 µM
[1] = tested on: Salmonella enterica typhimurium; assay: growth AUC normalised to DMSO control (fraction of control); higher = less growth inhibition, active = hit call of the paper
Procedure, shortened: (§1)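 Pathogens passaged twice anaerobically were inoculated at a starting OD578 of 0.01 into pre-reduced mGAM plates with drug at 20 μM and 1% DMSO, sealed with breathable membranes. Haemophilus parainfluenzae medium was supplemented with hemin and NAD. OD578 was read hourly for 24 h, with three biological replicates. Growth-curve AUC was computed by the trapezoidal rule up to the exponential-to-stationary transition and normalised to DMSO controls on the same plate.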

[2] = tested on: Shigella flexneri; assay: as above
Procedure, shortened: as §1

[3] = tested on: Vibrio cholerae; assay: as above
Procedure, shortened: as §1

[4] = tested on: Yersinia pseudotuberculosis; assay: as above
Procedure, shortened: as §1

[5] = tested on: P. vulgatus RND KO; assay: growth AUC normalised to DMSO control (median) (fraction of control); higher = less growth inhibition, active = hit call of the paper
Procedure, shortened: (§2)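 Strains were passaged twice overnight without oxygen, then grown in mGAM in 96-well plates with each approved-drug library compound at 20 μM and 1% DMSO, starting at OD578 0.01. OD578 was read hourly for 24 h inside an anaerobic incubator. Curves were truncated at entry into stationary phase, and the trapezoidal-rule area under the curve was normalised to same-plate vehicle wells. The value is the median across three biological replicates.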

[6] = tested on: P. vulgatus WT; assay: as above
Procedure, shortened: as §2

[7] = tested on: S. enterica typhimurium WT; assay: as above
Procedure, shortened: as §2

[8] = tested on: S. enterica typhimurium tolC KO; assay: as above
Procedure, shortened: as §2

Measured: growth AUC normalised to DMSO control
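For growth AUC normalised to DMSO control (median) in this document: active when median AUC fell below 0.1.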

CCN1CCCC1CNC(=O)c1cc(S(N)(=O)=O)ccc1OC (stereo not given) [Sulpiride]
inactive: [1] 0.99 | [2] 1 | [3] 1.01 | [4] 1.02 | [5] 0.992 | [6] 1.01 | [7] 1 | [8] 0.999

Oc1ccc(OCc2ccccc2)cc1 [Monobenzone]
inactive: [1] 0.975 | [2] 0.941 | [3] 0.982 | [4] 0.974 | [5] 0.981 | [6] 0.992 | [7] 0.996 | [8] 0.977

Nc1ccn([C@@H]2CS[C@H](CO)O2)c(=O)n1 [Lamivudine]
inactive: [1] 0.98 | [2] 0.986 | [3] 0.995 | [4] 1.01 | [5] 1 | [6] 1.02 | [7] 1 | [8] 0.992

COc1ccc2cc([C@H](C)C(=O)O)ccc2c1 [(S)-Naproxen]
inactive: [1] 0.992 | [2] 1.01 | [3] 0.96 | [4] 0.964 | [5] 1.01 | [6] 1.04 | [7] 0.994 | [8] 0.998

CN1CCCN=C1/C=C/c1cccc(O)c1 [Oxantel pamoate]
inactive: [1] 1.01 | [2] 1.02 | [3] 1.05 | [4] 1.02 | [5] 1.01 | [6] 0.992 | [7] 1.01 | [8] 1.01

Clc1ccc(Cn2c(CN3CCCC3)nc3ccccc32)cc1 [Clemizole hydrochloride]
inactive: [1] 0.98 | [2] 0.988 | [3] 0.922 | [4] 0.986 | [5] 0.902 | [6] 0.857 | [7] 0.997 | [8] 0.949

COc1ccc(C(=O)c2ccccc2)c(O)c1 [Oxybenzone]
inactive: [1] 1.03 | [2] 1.03 | [3] 1 | [4] 1 | [5] 1.05 | [6] 1.06 | [7] 1 | [8] 0.954

Cc1cnc(C(=O)NCCc2ccc(S(=O)(=O)NC(=O)NC3CCCCC3)cc2)cn1 [Glipizide]
inactive: [1] 1.01 | [2] 0.984 | [3] 1.01 | [4] 1.01 | [5] 1.04 | [6] 0.998 | [7] 1.01 | [8] 0.996

O=C(O)CCc1nc(-c2ccccc2)c(-c2ccccc2)o1 [Oxaprozin]
inactive: [1] 1.02 | [2] 1.02 | [3] 1.01 | [4] 0.994 | [5] 1 | [6] 1.05 | [7] 1 | [8] 1

CC(=O)OCC(=O)[C@@]1(O)CC[C@H]2[C@@H]3CCC4=CC(=O)CC[C@]4(C)[C@H]3[C@@H](O)C[C@@]21C [Cortisol acetate]
inactive: [1] 1.03 | [2] 0.997 | [3] 1 | [4] 1 | [5] 1 | [6] 1.03 | [7] 1.01 | [8] 1

Cc1c(N(C)C)c(=O)n(-c2ccccc2)n1C [Amidopyrine]
inactive: [1] 1.01 | [2] 1.03 | [3] 1.05 | [4] 1.01 | [5] 1 | [6] 1.02 | [7] 1.01 | [8] 0.999

CC[N+](CC)(CC)CCC(O)(c1ccccc1)C1CCCCC1 (stereo not given) [Tridihexethyl chloride]
inactive: [1] 1 | [2] 1.03 | [3] 1.05 | [4] 1 | [5] 1.06 | [6] 1.07 | [7] 1.02 | [8] 0.686

CC(=O)[C@H]1CC[C@H]2[C@@H]3C=CC4=CC(=O)CC[C@@]4(C)[C@@H]3CC[C@]12C [Dydrogesterone]
inactive: [1] 1 | [2] 0.986 | [3] 0.99 | [4] 1.01 | [5] 1.02 | [6] 1.04 | [7] 1.01 | [8] 0.909

CC[C@H](C)C(=O)O[C@H]1C[C@@H](C)C=C2C=C[C@H](C)[C@H](CC[C@@H]3C[C@@H](O)CC(=O)O3)[C@H]21 [Lovastatin]
inactive: [1] 0.999 | [2] 0.997 | [3] 0.995 | [4] 0.999 | [5] 0.958 | [6] 0.928 | [7] 0.99 | [8] 0.967

CCC(C)(CN(C)C)OC(=O)c1ccccc1 (stereo not given) [Amyleine hydrochloride]
inactive: [1] 0.992 | [2] 0.989 | [3] 0.989 | [4] 1.01 | [5] 0.995 | [6] 1.01 | [7] 0.983 | [8] 1.01
